# Lassa entry inh = qHTS for Inhibitors of binding or entry into cells for Lassa Virus | hit rate 1.2% among 300,000 | Lassa virus pseudotype entry inhibition, cell reporter | Potency, µM (doses to about 37.9 µM), for the others: at the top dose activity change, negative = inhibition, actives largely listed as inhibitors | AID 540256, 2011; calls by dose curve; tested in HEK293 cells; also: potency is read from the fitted curve at half-maximal effect; % is scaled to controls: 0 for no effect and ±100 for the full control effect; nearly all actives have a fitted effect of over 50% in size
# Cycloheximide cs = Cycloheximide Counterscreen for Small Molecule Inhibitors of Shiga Toxin | cell reporter, cycloheximide protein synthesis inhibition counterscreen | max response, % | hit rate 12% among 300,000 | AID 2314, 2010; in the data active = max response mostly above about 13%, no sharp cut-off; inactive = mostly below about 14%; also: read at 38.3 µM for the half of the compounds with a filed dose; 0% is about no effect
# Shiga toxin inh = A qHTS for Small Molecule Inhibitors of Shiga Toxin; Vero cells, Shiga toxin protein synthesis inhibition reporter; inhibition, % at 38.7 µM; hit rate 9.2% among 290,000; AID 2315, 2010; in the data active = inhibition mostly above about 28%, no sharp cut-off; inactive = mostly below about 43%; also: 0% is about no effect
# Vaccinia Venus = qHTS for Stage-Specific Inhibitors of Vaccinia Orthopoxvirus: Venus Reporter Primary qHTS; hit rate 0.46% among 330,000; AID 720580, 2013; Potency, µM (doses to about 36.5 µM), inactives show top-dose activity change, negative = inhibition, usual class: inhibitors; Vaccinia virus Venus reporter expression, fluorescence; calls by dose curve; tested in A549 cells; also: potency is read from the fitted curve at half-maximal effect; % is scaled to controls: 0 for no effect and ±100 for the full control effect; nearly all actives have a fitted effect of over 30% in size
# VACV mCherry inh = qHTS for Stage-Specific Inhibitors of Vaccinia Orthopoxvirus: mCherry Reporter Primary qHTS. Vaccinia virus mCherry reporter infection, fluorescence. Potency, µM (titrated, usually from 36.5 µM), without a hit: at the highest dose activity change, negative = inhibition, actives largely listed as inhibitors. hit rate 0.63% among 310,000; calls by dose curve; tested in A549 cells; also: potency is read from the fitted curve at half-maximal effect; % is scaled to controls: 0 for no effect and ±100 for the full control effect; nearly all actives have a fitted effect of over 35% in size
# Marburg entry inh = qHTS for inhibitors of binding or entry into cells for Marburg Virus. Marburg virus pseudotyped entry inhibition, cell reporter. Potency, µM (top dose mostly 37.8 µM), without a hit: top-dose activity change, negative = inhibition, actives largely listed as inhibitors. hit rate 1.8% among 300,000. AID 540276, 2011; calls by dose curve; tested in HEK293 cells; also: potency is read from the fitted curve at half-maximal effect; % is scaled to controls: 0 for no effect and ±100 for the full control effect
# * hit, by the source's call; i = inactive; ? = inconclusive; · = no result shown; [ ] = dose if it differs, or a comment. Only a selection was taken, and hits are over-represented in it overall.
SMILES,Lassa entry inh,Cycloheximide cs,Shiga toxin inh,Vaccinia Venus,VACV mCherry inh,Marburg entry inh
Clc1ccc(OCc2cc(-c3ccccc3)no2)c(Cl)c1,11µM*,40*,69*,-11%,-10%,7.1µM*
CC(=O)c1nc2ccccc2n1S(=O)(=O)c1ccc(C)cc1,-2%,23*,3,·,·,-3%
COc1cccc(NC(=O)Nc2cccs2)c1,21%,24*,41,-14%,·,-2%
CC(Cc1ccccc1)C(=O)Nc1ccccc1 (stereo not drawn),20%,7,9,-12%,i,7%
COc1ccc(/C=N/n2c(N)nc3ccccc32)cc1OC,19%,29*,51,?,·,-20%
CC(C)(C)c1ccc(C(=O)Nc2nnc(SCC(=O)NCC3CCCO3)s2)cc1 (stereo not drawn),·,56*,110*,·,·,·
Cc1cccc(CC(=O)NC2CC(=O)N(c3cccc(F)c3)C2)c1 (stereo not drawn),16%[46.1 µM],·,·,-8%,-3%,·
CC1CCCC(NC(=O)COC(=O)C2=COCCO2)C1C (stereo not drawn),·,·,·,-6%,i,·
CCC/C=N/NC(=O)c1ccc(F)cc1,18%[46.1 µM],24*,75*,-13%,-5%,23%[46.1 µM]
COC(=O)c1sc(NC(=O)CSc2nnnn2C)nc1C,?,29*,121*,-11%,-6%,?
Cc1nc(Nc2ccccc2F)c2oc3ccccc3c2n1,-15%,32*,69*,-11%,-18%,?
COC(=O)c1ccc(OCC(=O)N2CCCc3ccccc32)cc1,-10%,0,-3,-5%,-8%,15%[46.1 µM]
CCCCn1c(N)c(N(Cc2ccccc2OC)C(=O)C(C)Oc2ccc(Br)cc2)c(=O)[nH]c1=O (stereo not drawn),-16%,·,·,1%,-14%,17%
COC(=O)c1ccccc1NC(=S)NC(=O)c1ccc2c(c1)OCO2,19%,11,3,-12%,-3%,4%
O=C(c1ccccc1)N1N=C(C(F)(F)F)CC1(O)c1ccccc1 (stereo not drawn),·,1,·,·,·,·
COc1ccc(-c2cc3ccccc3cn2)cc1,·,·,·,-11%,-29%,·
COc1ccc(C(=O)Nc2cccc(OCc3cc(=O)n4c5c(sc4n3)CCCC5)c2)cc1OC,3%[46.1 µM],·,·,1%,-6%,11%[46.1 µM]
O=C(NC(=S)Nc1cc(Cl)ccc1O)c1cccc(Br)c1,·,42*,90*,-10%,-8%,·
O=C(c1ccc2c(c1)OCO2)N1CCOc2ccc(CN3CCC(Oc4cccnc4)CC3)cc2C1,·,·,·,-7%,-11%,·
COC(=O)C(CCC(=O)CN1C(=O)c2ccccc2C1=O)N1C(=O)c2ccccc2C1=O (stereo not drawn),·,·,·,-2%,i,·
Cc1cc(NC(=O)CSc2nc(-c3ccc(Cl)cc3)cs2)no1,-16%,-3,21,·,·,?
Cc1[nH]c2ccccc2c1C(=O)C(=O)NC1CC1,-3%[46.1 µM],48*,94*,1%,-15%,12%[46.1 µM]
O=C(COC(=O)C1=COCCO1)Nc1ccccc1,?,52*,64*,-1%,i,?
CSC1=NSC2=NC(=O)/C(=C/c3coc4ccccc4c3=O)C(=N)N12,15%,17,47*,7%,-22%,?
COc1ccc(NC(=O)CSc2nccn2Cc2ccco2)c(OC)c1,?,25*,44*,-4%,-1%,?
SMILES,Lassa entry inh,Cycloheximide cs,Shiga toxin inh,Vaccinia Venus,VACV mCherry inh,Marburg entry inh
O=C(CSc1nnc(NC(=O)c2ccccc2)s1)NC1CCCC1,-19%[46.1 µM],17*,43,4%,-3%,?
CCC1CN(C(=O)Nc2cccc3c2CCCC3)c2cc(Cl)ccc2O1 (stereo not drawn),-6%[46.1 µM],·,·,-7%,3%,·
O=C(NCc1ccco1)C(=O)NCc1ccccc1Cl,28%,30*,24,-10%,-20%,2%
COc1ccc2[nH]c(=O)c(CNc3ccccc3OC)cc2c1,-20%,11,5,-6%,-15%,-19%[46.1 µM]
N#Cc1cccc(NC(=O)COC(=O)c2ccccc2Sc2ccccc2C#N)c1,?,0,3,-15%,-19%,?
CC(=O)N1N=C(c2cccs2)CC1c1cccs1 (stereo not drawn),0%[46.1 µM],-3,12,-14%,i,4%
CC(C)Oc1ccc(C(=O)NNC(=O)c2ccccc2C(=O)O)cc1,·,17*,30,-3%,i,·
c1ccc2c(c1)Cc1cc(CN3CCOCC3)ccc1-2,-2%,41*,76*,·,·,?
O=C(N/N=C\c1cc2c(cc1Cl)OCO2)c1cccs1,·,26*,69*,·,·,·
CCOc1cc(/C=N\NC(=O)c2ccc(NC(=O)C(C)(C)C)cc2)ccc1OC(=O)c1cccc(C)c1,6.5µM*,-1,-20,·,·,2.6µM*
CCCN(C(=O)Cn1c(=O)oc2cc(Cl)ccc21)c1ccc(C(C)C)cc1,-19%[46.1 µM],·,·,-9%,-10%,-8%[46.1 µM]
Cc1nc2ccc(N=NC3=C(O)CC(C)(C)CC3=O)cc2s1,14%,96*,110*,-20%,-4%,?
O=C(Nc1cc2c(cc1Br)OCCCO2)c1cccnc1,17%,38*,84*,-28%,-2%,?
CCC(=O)Nc1ccc(NC(=O)c2ccc3c(c2)OCO3)cc1,-5%,9,24,-7%,·,?
CCc1ccc2nc(N3C(=O)C(O)=C(C(=O)c4ccco4)C3c3cccs3)sc2c1 (stereo not drawn),-17%,29*,59*,-1%,-11%,?
COc1cc(-c2nnc(-c3cccs3)o2)cc(OC)c1OC,-14%,2,16,9%,-2%,-24%
CN(CC(=O)Nc1cc([N+](=O)[O-])ccc1Cl)Cc1ccc(Br)cc1,8%,-2,-3,-12%,i,-20%
CCOC(=O)c1sc2ccccc2c1S(=O)(=O)N1CCN(c2cccc(C)c2)C(C)C1 (stereo not drawn),?,·,·,-10%,-13%,·
c1ccc(CCn2nnc3ccccc32)cc1,·,50*,189*,-1%,-4%,·
COc1ccc(/C=N/Nc2ccc(C(=O)O)cc2)c(OC)c1OC,?,47*,80*,-8%,-28%,?
Cc1[nH]c2ccccc2c1C(=O)C(=O)NC1CC(=O)N(c2ccccc2)C1 (stereo not drawn),-17%[46.1 µM],·,·,-5%[7.34 µM],2%[7.34 µM],·
COc1ccc(Cl)cc1S(=O)(=O)Nc1noc2ccccc12,?,-1,19,-17%,-10%,9%
Cc1nc2ccccc2c(=O)n1/N=C/c1ccc(O)c(O)c1O,·,-3,-7,-1%,-1%,·
Cc1ccc(C(=O)NCc2ccco2)cc1S(=O)(=O)Nc1cccc(C)c1C,?,-1,6,·,·,21µM*
Cc1nc2cc(NC(=O)[C@@H]3C[C@@H](Sc4ccccn4)CN3Cc3cccc(F)c3)ccc2s1,·,·,·,8%,-5%,·
